Anthrax LT inh = blocks cellular internalization of anthrax lethal toxin; Potency, µM (highest dose often 40 µM), without a hit: top-dose activity change, negative = inhibition, most hits filed as inhibitors; actives 0.67% (n = 70,000); Cells, anthrax lethal toxin internalization, FRET ratio (460/530); note: % is set by controls: 0 for no effect and ±100 for the full control effect; nearly all actives have a fitted effect of over 50% in size
Prx2 Sm inh = Schistosoma mansoni Prx2 inhibition; actives 0.07% (n = 65,000); S. mansoni Prx2 activity coupled to TGR/GSH (TGR is thioredoxin glutathione reductase), NADPH fluorescence loss, qHTS; Potency, µM; AID 448
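Coupled assay in which S. mansoni TGR passes NADPH reducing equivalents via glutathione to Prx2, which reduces H2O2. Compounds were preincubated 15 min at room temperature with 25 nM TGR/50 nM Prx2 mix. Kinetic NADPH fluorescence loss (ex 365/em 450 nm) was monitored.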
AmpC det inh = AmpC beta-lactamase inhibition, detergent assay; purified AmpC, nitrocefin hydrolysis with detergent; Potency, µM (series often up to 28.7 µM), without a hit: at the top dose activity change, negative = inhibition; actives 0.09% (n = 71,000); active = well fitted curve in the direction sought with a large enough effect; inconclusive = small, poorly fitted or top-dose-only effect; note: % is set by controls: 0 for no effect and ±100 for the full control effect
Target sequence (P00811 whole entry, looked up): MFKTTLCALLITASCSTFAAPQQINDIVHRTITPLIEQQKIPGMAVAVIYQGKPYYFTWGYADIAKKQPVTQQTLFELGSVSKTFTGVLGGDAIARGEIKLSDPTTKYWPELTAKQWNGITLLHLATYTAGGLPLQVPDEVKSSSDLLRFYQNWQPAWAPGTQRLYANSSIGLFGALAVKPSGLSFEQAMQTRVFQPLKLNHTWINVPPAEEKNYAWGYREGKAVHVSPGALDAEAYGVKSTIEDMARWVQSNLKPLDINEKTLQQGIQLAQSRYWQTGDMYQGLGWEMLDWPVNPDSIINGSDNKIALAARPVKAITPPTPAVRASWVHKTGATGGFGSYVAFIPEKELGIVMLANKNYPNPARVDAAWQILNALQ
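E. coli AmpC (5.3 nM) in 20 mM phosphate pH 7.0 with 0.01% Triton X-100, preincubated 15 min RT with compound; nitrocefin (2 uL of 800 uM stock) hydrolysis followed by 480 nm absorbance every 20 s over 4 min.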
AmpC inh no det = blocks E. coli AmpC beta-lactamase in absence of detergent; P00811; AmpC nitrocefin hydrolysis, absorbance 480 nm, no detergent; Potency, µM (top dose mostly 28.7 µM), inactives show at the top dose activity change, negative = inhibition; actives 1.8% (n = 71,000); note: % of control where 0% means no effect
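AmpC in 20 mM phosphate buffer pH 7.0 was preincubated 15 min at room temperature with compounds. Nitrocefin (800 uM stock) was then added and hydrolysis followed at 480 nm every 20 s for 4 min.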
Starred values were filed as active, the others as inactive; ? = inconclusive; . = no result given; [ ] = dose if it differs, or a comment. The list is not random: actives were taken first. Their share in the collection is about 2.6%. Unless noted, calls come from the whole dose curve. Potency is the fitted concentration of half-maximal effect.

SMILES	Anthrax LT inh	Prx2 Sm inh	AmpC det inh	AmpC inh no det
CCCCN(CC)CCNC(=O)c1cc2c(C)nc3ccccc3c2o1	12.6µM*	>57	2.5%	11.5%
CCN(CC)c1ccc(NC(=O)CC2Oc3ccccc3NC2=O)c(C)c1 (configuration not stated)	?	>57	11.5%	3.98µM*[single pt active]
CC(=O)OC(C(=O)c1ccccc1)c1ccccc1 (configuration not stated)	3.7%	.	3.2%	-3.9%
C[C@H](c1ccccc1)N1CCN([C@@H](C)c2ccccc2)CC1	-3.8%[8 µM]	>57	-0.2%[5.75 µM]	7.6%[5.75 µM]
Cc1ccc(-c2noc(CN3C(C)CCCC3C)n2)cc1 (configuration not stated)	-12.1%	>57	12.3%	3.98µM*[single pt active]
COc1ccc(CCN(C)CCC[C@@](C#N)(c2cc(OC)c(OC)c(OC)c2)C(C)C)cc1OC	18.8%	>57	-1.7%	76.9%
Cc1cccc(C2CC(c3ccc(Cl)cc3)Nc3nc(N)nn32)c1 (configuration not stated)	-2.1%	>57	12.3%	3.98µM*[single pt active]
c1ccc2c[n+](CCCC[n+]3ccc4ccccc4c3)ccc2c1	-0.4%[8 µM]	>57	-1.4%[5.75 µM]	16.7%[5.75 µM]
COc1ccc2cc(C(=O)Nc3c(C)n(C)n(-c4ccccc4)c3=O)sc(=O)c2c1OC	-6.2%	>57	9.8%	2.51µM*[single pt active]
O=C(O)C1=CC(=C(c2ccc(O)c(C(=O)O)c2)c2ccc(O)c(C(=O)O)c2)C=CC1=O	?	>57	10µM*	7.94µM*
O=C(CC(=O)c1cc(Cl)ccc1O)c1ccccc1	7.94µM*	.	8.4%	-2.4%
C/C(=N/Nc1nc(C)cc(=O)[nH]1)C(=O)O	-4.9%[8 µM]	>57	-6.9%[5.75 µM]	2.0%[5.75 µM]
Cc1c(NC(=O)C(C)N2C(=O)C3C4C=CC(C4)C3C2=O)c(=O)n(-c2ccccc2)n1C (configuration not stated)	2.8%	>57	8.1%	-7.5%
Cc1nc(NC(=O)c2ccccc2)sc1-c1csc(NCc2ccco2)n1	?	>57	13.7%	12.6µM*
CC[C@@H]1CN2CCc3cc(OC)c(OC)cc3[C@H]2C[C@@H]1C[C@H]1NCCc2cc(OC)c(OC)cc21	0.02µM*	>57	.	.
CCN(CCCNC(=O)C1CCCN(S(=O)(=O)c2cnc[nH]2)C1)c1ccccc1 (configuration not stated)	-7.4%	>57	7.3%	3.98µM*[single pt active]
Cc1ccc(Cn2ccc(NC(=O)c3cc(-c4ccccc4)on3)n2)cc1	-13.1%	>57	-0.5%	?
CCOC(=O)N1CCN(C(=O)CSc2nnc(Cn3c(=O)sc4ccccc43)n2C)CC1	-1.9%	>57	12.3%	3.98µM*[single pt active]
Cc1ccc2nc(SCC(=O)NCc3ccco3)c(C#N)cc2c1	-13.1%	>57	8.8%	15.8µM*[single pt active]
CC(=O)NCc1ccc(-c2csc(N)n2)s1	10µM*	>57	13.5%	-11.5%
CCOc1ccc(-c2n[nH]c(C)c2Oc2ccccc2OC)c(O)c1	-30.6%	>57	-3.8%	-6.6%
CN1CCN(C(=O)c2cc3c(s2)-c2ccccc2S(=O)(=O)C3)CC1	-3.3%	>57	11.4%	3.98µM*[single pt active]
Nc1nc(C(=O)N2CCOCC2)nn1C(=O)c1ccc(Cl)cc1	2.7%	>57	11.9%	3.98µM*[single pt active]
NCc1ccccc1CC(=O)N[C@@H]1C(=O)N2C(C(=O)O)=C(CSc3nnnn3CC(=O)O)CS[C@@H]12	0.6%[3.58 µM]	>57	-3.5%[12.8 µM]	-14.6%[12.8 µM]
CCN1C(=O)c2cccc3cccc1c23	?	3.94*	-1.1%	-2.6%
O=c1cccc2n1C[C@H]1C[C@@H]2CN(CCO)C1	-0.4%	>57	-1.8%	9.5%
O=C(Cn1nc(Cc2cccnc2)c2ccccc2c1=O)NCCCN1CCCC1=O	-9.3%	>57	7.6%	3.6%
O=c1[nH]c2cc3c(cc2cc1C(c1nnnn1Cc1ccccc1)N1CCCc2ccccc21)OCO3 (configuration not stated)	-9.6%	>57	7.6%	3.16µM*
N#CS.N=C=S.N=C=S.[Cu].[NH2-].[NH2-].[NH2-].[NH2-].c1ccc2ncccc2c1	-16.1%[8 µM]	>57	-2.0%[5.75 µM]	0.4%[5.75 µM]
Cc1ccc(Cn2ccc(NC(=O)c3cc(-c4ccc(F)cc4)on3)n2)cc1	-5.8%	>57	6.8%	7.94µM*
